Screening results (PubChem)
Sampled rows, rich in hits. Any-hit rate of the full collection: about 2.9%.
ADAM17 inh = ADAM17 inhibitors, primary screen, biochemical, QFRET | AID 720648, 2013 | Disintegrin and metalloproteinase domain-containing protein 17 (Homo sapiens), P78536 | 370,000 compounds, 0.83% hits | recombinant ADAM17, EDANS/DABCYL FRET peptide cleavage | inhibition, % at 6.95 µM;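 active = inhibition above the mean of compounds lying between control limits plus 3 SD, set per campaign, cut at about 8.5% in these data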;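 also: 0% = DMSO-only wells as the low control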
ADAM10 inh = human ADAM10 inhibitors, primary screen, biochemical, QFRET, HTS; Disintegrin and metalloproteinase domain-containing protein 10 (Homo sapiens), O14672; recombinant ADAM10, EDANS/DABCYL FRET peptide cleavage, 3 h; inhibition, % at 7 µM; 370,000 compounds, 0.62% hits;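 active = inhibition above a per-campaign cutoff equal to the mean of compounds falling between control-based bounds plus 3 SD, cut at about 20% in these data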;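 also: 0% = DMSO wells while the 100% control is not disclosed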
Target sequence (O14672 214-748 limits assumed): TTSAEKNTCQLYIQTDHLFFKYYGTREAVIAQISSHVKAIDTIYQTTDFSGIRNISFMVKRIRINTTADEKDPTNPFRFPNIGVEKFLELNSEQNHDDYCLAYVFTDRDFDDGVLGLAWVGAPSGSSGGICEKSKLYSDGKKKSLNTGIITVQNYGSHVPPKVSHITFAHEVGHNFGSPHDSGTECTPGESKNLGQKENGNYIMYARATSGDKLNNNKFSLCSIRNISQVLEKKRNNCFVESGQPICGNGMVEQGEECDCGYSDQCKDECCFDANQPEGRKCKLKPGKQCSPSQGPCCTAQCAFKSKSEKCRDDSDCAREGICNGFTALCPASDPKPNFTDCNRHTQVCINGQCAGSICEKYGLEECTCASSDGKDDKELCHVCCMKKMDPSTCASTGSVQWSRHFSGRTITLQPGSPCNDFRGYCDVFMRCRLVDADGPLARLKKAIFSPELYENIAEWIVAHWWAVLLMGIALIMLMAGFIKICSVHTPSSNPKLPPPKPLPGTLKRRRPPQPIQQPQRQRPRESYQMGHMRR
PLCb3 inh = human PLC-beta3 inhibitors, primary screen, biochemical, fluorescence | Purified PLC-beta3, fluorogenic substrate | inhibition, % at 12.2 µM | 370,000 compounds, 0.18% hits | AID 720704, 2013;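 also: 0% = median of compound wells on plate and 100% = full blocker control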
KLK7 zymogen act = proKLK7 zymogen activators, primary screen, biochemical, fluorescence intensity; purified proKLK7, EDANS-DABCYL substrate fluorescence; 100% is mature enzyme control, 0% vehicle; activation, % at 7 µM; 370,000 compounds, 0.9% hits; AID 652039, 2013;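 active = activation above the mean of all tested compounds plus 3 SD, computed per campaign excluding outliers beyond control limits, cut at about 13% in these data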
PLCg1 inh = PLC-gamma1 enzyme inhibitors, primary screen, biochemical, fluorescence, purified enzyme; 1-phosphatidylinositol 4,5-bisphosphate phosphodiesterase gamma-1 (Homo sapiens), P19174; fluorogenic substrate; inhibition, % at 12.2 µM; 370,000 compounds, 0.84% hits; AID 720700, 2013; in the data active = inhibition above about 9.5%
PLCgamma1 ctr = PLC-gamma1 enzyme inhibitors, counter-screen for PLC-beta3 inhibitor project, biochemical, fluorescence. shares compounds with PLCg1 inh. purified PLC-gamma1, fluorogenic substrate. inhibition, % at 12.3 µM. 3,300 compounds, 3.1% hits. AID 743258, 2014; in the data active = inhibition above about 9.5%
PLCbeta3 conf = PLC-beta3 inhibitor confirmation, biochemical, fluorescence, purified enzyme | shares compounds with PLCg1 inh | fluorogenic substrate fluorescence | inhibition, % at 12.3 µM | 3,300 compounds, 1% hits | AID 743261, 2014
* = called active by the depositor; i = inactive; x = not tested or not shown. Rule as the data show it, unless noted: active = inhibition above about 11%; inactive = the rest.

SMILES	ADAM17 inh	ADAM10 inh	PLCb3 inh	KLK7 zymogen act	PLCg1 inh	PLCgamma1 ctr	PLCbeta3 conf
CC1(C)CC(N2CCCC2)=CC(=[N+]2CCCC2)C1	-1	14	2	0	9	x	x
O=C(N/N=C/c1ccc(OC(=O)c2cccs2)cc1)c1ccc(F)cc1	3	6	11*	1	10*	-1	5
Cc1cc(C(=O)NCc2cccs2)ccc1[N+](=O)[O-]	-2	6	1	0	1	x	x
COC(=O)COc1ccc(S(=O)(=O)NCc2ccco2)cc1Cl	-1	5	10	0	11*	-3	-6
CCc1ccc(Nc2nnc(SCC(=O)Nc3cccc(S(=O)(=O)NC4=NCCCCC4)c3)s2)cc1	6	16	3	1	9.7*	-4	-4
O=C(NCc1cccnc1)C1CC(c2cccc(Br)c2)=NO1 (stereo not drawn)	-3	-2	0	0	2	x	x
CCCCCCCCN1C(=O)[C@H](CC(=O)N2CCN(C(=O)C3CC3)CC2)C[C@@]2(C(=O)OC)CC(C)(C)CC=C12	2	13	1	0	4	x	x
O=C(Nc1cccc2ccccc12)c1ccccc1	2	14	1	0	10*	-71	-2
CN(C)C(=O)c1cccc(-c2cccc(-c3nc(C(=O)NCc4ccccc4)cc4c3[C@@H](CCO)N(S(=O)C(C)(C)C)C4)c2)c1 (stereo partly drawn)	3	5	-1	1	-2	x	x
CCOCCCNC(=O)/C(C#N)=C/c1cc(OC)c(O)c([N+](=O)[O-])c1	8	8	8	0	13*	-2	-1
[O-]C1=N/[N+](=C/c2ccccc2Cl)CC1	8	5	7	0	11*	-6	-2
CN(Cc1cccc(Cl)c1Cl)C(=O)CCNC(=O)c1ccco1	3	0	7	0	12*	1	0
CCc1ccccc1OCC(=O)Nc1cccc(S(=O)(=O)NCc2ccco2)c1	0	0	-8	0	0	x	x
N=c1n(Cc2ccccc2)c2ccccc2n1CC(O)COc1ccc(Cl)cc1Cl (stereo not drawn)	0	4	5	0	12*	-2	-3
COc1ccc(-c2nnc(SCC(=O)Nc3ccccc3)n2C)cc1	2	0	2	-1	13*	-7	-3
COc1cccc(C(=O)NNC(=O)CCC(=O)O)c1	7	0	-3	1	9.9*	-9	-5
Nc1cc(Cl)ccc1C(=O)OCC(=O)NC1CCS(=O)(=O)C1 (stereo not drawn)	-170	i	-126	2	-110	x	x
OC1OC2COC(c3ccccc3)OC2C(O)C1O (stereo not drawn)	1	-8	11*	0	6	-5	-4
Cc1ccc(NC(=O)CCCSc2nc3ccccc3[nH]2)cc1	1	-2	1	0	1	x	x
O=S1(=O)c2ccc(N3CCC[C@@H]3CO)cc2O[C@H]2CCN1C2	-12	-19	-23	0	-17	x	x
CN(C)c1ncnc2[nH]ncc12	2	0	6	0	13*	-2	1
FC(F)(F)c1nc(-c2ccncc2)ncc1-c1nnnn1-c1ccccc1	-1	-3	2	0	2	x	x
O=C(c1cccc(S(=O)(=O)N2CCOCC2)c1)N(CCO)Cc1ccccc1	-1	1	0	0	10*	-5	-1
CC(C)NC(=S)N/N=C/c1cccs1	5	5	6	1	11*	3	1
Cn1cnnc1SCC(=O)NNC(=O)c1ccc([N+](=O)[O-])cc1	1	0	0	-1	2	x	x
SMILES	ADAM17 inh	ADAM10 inh	PLCb3 inh	KLK7 zymogen act	PLCg1 inh	PLCgamma1 ctr	PLCbeta3 conf
COc1ccc(/C=C(\C)C(=O)c2c(C)cc(C)[nH]c2=O)cc1	1	2	-3	0	2	x	x
C=CCN1[C@H](C#N)[C@@H](c2ccc(C#Cc3cccnc3)cc2)[C@H]1CO	-19	-72	-27	0	-20	x	x
CC1(C(=O)NS(=O)(=O)c2cccc(Cl)c2)CCN1C(=O)Cc1ccsc1 (stereo not drawn)	2	1	2	1	10*	-9	-5
Cc1ccc(S(=O)(=O)N(C)CC(=O)NNC(=O)Cc2cccc(F)c2)cc1	-1	4	-4	-1	4	x	x
COc1ccc(S(=O)(=O)NCC(=O)NCc2cc(=O)n(C)c(=O)n2C)cc1C	6	-5	-5	0	9.9*	-5	1
CCOC(=O)C1C(=O)OC(C)(C)C1C(C)C(=O)c1ccc(C)cc1 (stereo not drawn)	8	15	9	0	9.5*	-2	-4
Cc1cc(C)nc(NS(=O)(=O)c2ccc(NC(=O)C3(c4ccc([N+](=O)[O-])cc4)CCCC3)cc2)n1	0	0	-2	0	-3	x	x
O=C(CSc1nnc2ccc(-c3ccccn3)nn12)Nc1ccccc1F	-2	5	-4	0	0	x	x
O=C(c1ccccc1)N1CCN(c2ccc([N+](=O)[O-])c(NCc3cccnc3)c2)CC1	-1	7	0	0	9.7*	-1	0
CC(NC(=O)Cn1nc(C(=O)O)c2ccccc2c1=O)c1ccccc1 (stereo not drawn)	4	7	12*	0	11*	-2	1
O=S(=O)(c1ccccc1)N1N=C(c2cccs2)CC1c1ccc(F)cc1 (stereo not drawn)	3	0	12*	0	4	-4	-4
CCOc1ccc(/C=C2\CCC(C3CCCC3)C2=O)cc1 (stereo not drawn)	-6	2	-6	0	9.9*	-8	-5
O=C(NC1C2CC3CC(C2)CC1C3)C1CCCCC1 (stereo not drawn)	8.6*	4	1	-1	16*	-7	-3
Cc1cc(C(=O)OCC(=O)c2cccc([N+](=O)[O-])c2)c2ccccc2n1	3	4	14*	0	9	-6	-2
CCOC(=O)/C(C#N)=C1/C=CN(c2ccccc2)C=N1	6	7	6	0	11*	7	7
